TSHR antag = human thyrotropin receptor antagonism; P16473; TSHR-expressing cells, TSH-stimulated cAMP HTRF, 2 h; active compounds read low; activity change, negative = inhibition, % at 11.5 µM; 330,000 tested, 0.2% active;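 active means activity change below a set negative limit, meaning inhibition stronger than a set level, cut at about -70% in these data; inconclusive means activity change between two set negative limits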
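Freshly harvested TSHR cells receive pin-tooled compound, then EC80 TSH at 4nM final. After 2 hours at 37 deg C, antibody in lysis buffer and cAMP-d2 are added; 30 minutes at ambient temperature precede the HTRF read.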
PLK1 PBD inh = inhibitors of human PLK1 polo-box domain binding; Potency, µM, usual class: inhibitors; AID 720504; Plk1 PBD binding of FITC phosphopeptide, fluorescence polarization; 360,000 tested, 2.8% active; further: series mostly up to about 57 µM; nearly all actives have a fitted effect of over 65% in size
uPA generation = blocks generation of uPA at the cell surface | cell surface uPA generation assay, qHTS | Potency, µM (highest dose often 38.3 µM), hits mostly inhibitors | 330,000 tested, 0.31% active | AID 540303; active means well fitted inhibition curve with a large enough effect; inconclusive means small, poorly fitted or top-dose-only effect; inactive means no such curve, though single readings can be large or run the other way; tested in mouse RAW 264.7 cells; further: nearly all actives have a fitted effect of over 55% in size
VDR inhibitor = vitamin D3 receptor (human) inhibition | AID 504847 | Potency, µM, most hits filed as inhibitors | P11473 | 400,000 tested, 0.93% active | VDR-SRC2-3 peptide fluorescence polarization, 2 h
Target sequence (P11473 whole entry, looked up): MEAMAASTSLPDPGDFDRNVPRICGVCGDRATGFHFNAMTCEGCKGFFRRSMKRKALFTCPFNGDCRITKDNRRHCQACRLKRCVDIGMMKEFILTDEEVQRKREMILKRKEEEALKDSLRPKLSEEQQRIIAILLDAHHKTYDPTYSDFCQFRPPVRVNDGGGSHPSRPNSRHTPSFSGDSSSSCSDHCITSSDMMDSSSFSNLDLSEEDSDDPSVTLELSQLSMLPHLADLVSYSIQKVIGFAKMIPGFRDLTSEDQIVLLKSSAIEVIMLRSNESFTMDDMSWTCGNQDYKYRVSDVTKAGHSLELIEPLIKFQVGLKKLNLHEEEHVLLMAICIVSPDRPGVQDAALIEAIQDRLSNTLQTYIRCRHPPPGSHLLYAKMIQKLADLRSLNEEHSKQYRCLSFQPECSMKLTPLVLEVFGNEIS
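The screen uses fluorescence polarization to detect compounds that interfere with recruitment of the SRC2-3 coactivator peptide to VDR; plates are read after 2 h at room temperature.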
PTAP TSG101 blk = blocks PTAP/TSG101 interaction to inhibit HIV-1 budding; Potency, µM (series often up to 115 µM), most hits filed as inhibitors; AID 493005; 340,000 tested, under 10 active; Q99816; Fluorescence polarization, FITC-PTAP peptide / Tsg101 binding; active means well fitted inhibition curve with a large enough effect in the main read-out, with a control signal flat, not every such curve was filed as active; inconclusive means small, poorly fitted or top-dose-only effect, or effect the other way, or a change in a side signal; inactive means no such curve, though single readings can be large or run the other way
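Compounds were pin-transferred onto Tsg101 binding domain (10 uM final) in HEPES pH 7.5 buffer, then FITC-PTAP peptide was added at 50 nM final. After 20 min at RT, polarization reported peptide displacement across a qHTS concentration series.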
A number is an active result; - = inactive; ? = inconclusive; . = not tested or not shown. Hits are enriched below; roughly 3.1% of the tested compounds scored in any of these assays. Unless noted, the call rests on the fitted dose curve; in most records, active means well fitted curve in the direction sought with a large enough effect; inconclusive means small, poorly fitted or top-dose-only effect, or another doubt; inactive means no such curve, though single readings can be large; an effect the other way counts as inactive or inconclusive.

SMILES	TSHR antag	PLK1 PBD inh	uPA generation	VDR inhibitor	PTAP TSG101 blk
O=C(O)c1cccc(-n2cccc2/C=C/[N+](=O)[O-])c1	-	6.7µM	-	?	-
Cn1c(CNC(=O)c2ccc(Cl)cc2)nnc1SCC(=O)NC1CCCC1	-98.1	-	-	-	-
Cc1cc(NC(=O)C(C)C)cc(-c2nc3ncccc3o2)c1O	.	.	.	-	.
O=C1[C@H](Cc2ccccc2)NCC=CC[C@@H](c2ccc(Cl)cc2)N1Cc1ccccc1	.	-	-	-	-
CCCN1C(=O)c2ccccc2NC1c1ccc(Cl)cc1 (stereo not drawn)	-	-	-	-	-
Cc1nc2scc(C)n2c(=O)c1S(=O)(=O)NCC1CCN(Cc2ccc(Cl)cc2)CC1	-	18.9µM	-	-	-
Cc1ccc(-c2cc(-c3ccc(F)cc3)c(C#N)c(N)n2)o1	-	?	-	?	-
COc1ccc(C(CCN2CCOCC2)c2c(OC)cc(OC)c3c(-c4ccccc4)cc(=O)oc23)cc1 (stereo not drawn)	-	-	14µM	-	-
COc1ccc(Cc2nnc(NS(=O)(=O)c3ccccc3)s2)cc1	-	?	-	-	-
Fc1cccc(Cl)c1CNCc1cccnc1	-106	-	-	-	-
Cn1c2ccccc2c(=O)c2ccc(C#Cc3ccc(N)cc3)cc21	-	-	6.31µM	-	-
O=C(Nc1ccc(-c2nc3ncccc3o2)cc1)c1ccco1	-	11µM	-	?	-
O=C(Nc1ccccc1Cl)[C@H](CSCc1ccccc1)N1Cc2ccccc2C1=O	.	.	.	-	.
COc1ccc(Cl)cc1N(C)C(=O)C(=O)Nc1ccc2nc3n(c(=O)c2c1)CCCCC3	.	.	.	-	.
CN(C)C(=O)c1ccc(-c2ccc3ncnc(Nc4ccc(F)cc4)c3c2)cc1	.	.	.	-	.
CC(=NNS(=O)(=O)c1cccc([N+](=O)[O-])c1)c1ccc(-n2ccnc2)cc1	-	18.9µM	-	-	-
Cc1ccc(Cn2c(C(C)NC(=O)c3ccccc3)nc3ccccc32)cc1 (stereo not drawn)	.	.	.	-	.
O=C(O)c1ccc(COc2ccccc2/C=C2\NC(=O)N(Cc3ccccc3)C2=O)cc1	-	18.9µM	-	-	-
CCOc1nc(NCCO)nc(Nc2cc(Cl)ccc2OC)n1	-	27µM	-	-	-
CCOC(=O)/C=C(C)/C=C/C=C(C)/C=C/c1c(C)cc(OC)c(C)c1C	.	.	.	-	.
COc1ccccc1NC(=O)/C(C#N)=C/c1ccncc1	-	?	-	-	-
C#CCOc1c(Cl)cc(/C=C2/C(=O)ON=C2C)cc1OC	-	4.7µM	-	?	-
O=C(O)Cc1sc(N/N=C\c2ccccc2)nc1-c1ccccc1	-	12µM	-	-	-
COc1cccc(NC(=O)CCC(=O)Nc2cccc(OC)c2)c1	-	-	-	-	-
CC1CCCN(c2ncnc3c2cnn3-c2ccc(Cl)cc2)C1 (stereo not drawn)	-	-	2.24µM	-	-
SMILES	TSHR antag	PLK1 PBD inh	uPA generation	VDR inhibitor	PTAP TSG101 blk
COc1ccc(OC)c(CNC(=O)c2ccc3nc(C(C)C)oc3c2)c1	.	.	.	-	.
S=c1[nH]nc(-c2ccncc2)n1/N=C/C=C/c1ccccc1	-	-	-	-	-
O=C1NC(=O)C(c2cn(-c3ccccc3)nc2-c2ccc(F)cc2)N1 (stereo not drawn)	-	5.3µM	-	?	-
Cc1cccc(N(Cc2cc(=O)[nH]c3ccccc23)C(=O)CCl)c1	-	-	7.08µM	-	-
COc1cc(/C=C2/SC(=S)NC2=O)ccc1OS(=O)(=O)c1ccc(C)cc1	?	9.47µM	-	50.1µM	-
O=C(O)c1ccc(COc2ccc3ccccc3c2/C=C2/NC(=O)N(Cc3ccc(F)cc3)C2=O)cc1	-	?	-	-	-
COc1cccc(NC(=O)Nc2ccccc2SC)c1	-	19µM	-	-	-
CCc1ccc(N(CC(=O)NCC2CCCO2)C(=O)CCC(=O)Nc2nccs2)cc1 (stereo not drawn)	-	-	-	-	-
CC(C(=O)O)n1c(-c2ccn[nH]2)n[nH]c1=S (stereo not drawn)	-	15µM	-	?	-
CN(Cc1ccco1)c1ncnc2ccc(-c3ccc4c(c3)OCCO4)cc12	-	.	.	.	.
COc1ccc(N2C(=O)C3CC(C)=C(C)CC3C2=O)c(OC)c1 (stereo not drawn)	-	-	-	-	-
CC(=O)N1CCc2c(sc(NC(=O)c3ccc([N+](=O)[O-])o3)c2C#N)C1	-	24µM	-	?	-
Cc1ccc(Oc2ccccc2/C=N/O)cc1	-	3.4µM	-	-	-
COc1ccc2[nH]cc(CCNc3ncncc3-c3ccccc3C)c2c1	.	.	.	-	.
O=C(Cn1c2ccc(F)cc2c2nc3n(c(=O)c21)CCS3)NCC1CCCO1 (stereo not drawn)	-	-	-	-	-
Cc1ccc(C2NC(=O)c3c(sc4c3CCN(C)C4)N2)s1 (stereo not drawn)	-	-	-	?	-
O=c1c(Cl)c(Cl)cnn1-c1ccccc1	-	-	3.5µM	-	-
CCCCC(=O)N(Cc1ccc(-c2ccccc2-c2nn[nH]n2)cc1)C(C(=O)O)C(C)C (stereo not drawn)	.	.	.	-	.
Cn1c2ccccc2c(=O)c2cc(C#CC3=CCCCC3)ccc21	-	?	6.31µM	-	-
COc1cc(Nc2nc3c(S(=O)(=O)c4ccccc4)nnn3c3ccc(Cl)cc23)cc(OC)c1	.	.	.	-	.
O=C(CCNC(=O)Cn1cnc2ccccc2c1=O)NCC1COc2ccccc2O1 (stereo not drawn)	-	2.99µM	-	-	-
O=C(Nc1ncnc2nc[nH]c12)c1ccccc1	.	.	.	-	.
CC(C)CC(N)C(=O)NC(C)C(=O)O (stereo not drawn)	.	.	.	-	.
COCCN(C(=O)CSc1nnc(-c2ccccc2C)n1C)c1c(N)n(Cc2ccccc2)c(=O)[nH]c1=O	-	-	-	-	-
CCOC(=O)C1CCN(C(=O)Cc2cccs2)CC1	-	30µM	-	-	-
SMILES	TSHR antag	PLK1 PBD inh	uPA generation	VDR inhibitor	PTAP TSG101 blk
Cc1ccc(C2CC(=O)Oc3cc(C)c(Cl)c(C)c32)cc1 (stereo not drawn)	.	.	.	-	.
CCOC(=O)c1c(N)sc(C(O)(C(F)(F)F)C(F)(F)F)c1-c1ccccc1	-	27µM	-	?	-
C/C(CCC1CC(C)OC1=O)=N/Nc1nc(-c2ccccc2)cs1 (stereo not drawn)	-	29.9µM	-	44.7µM	-
C/C(=N/NC(=O)CSc1nc2ccccc2s1)c1ccncc1	-	-	-	-	-
CNC(=O)CSc1ncnc2c1cnn2-c1ccccc1	-	-	-	-	-
CC(=O)N1CCN(c2ccc(NC(=O)c3ccccc3Cl)cc2)CC1	-	21µM	-	-	-
N#CC1=C(N)C2=CCCC[C@H]2[C@H](c2ccccc2)C1(C#N)C#N	-	-	-	79.4µM	-
CCS(=O)(=O)c1ncc(N(Cc2ccco2)Cc2ccccc2F)c(C(=O)Nc2cccc(Cl)c2)n1	.	.	.	-	.
O=c1[nH]c(C(F)(F)C(F)(F)C(F)(F)F)no1	.	-	-	-	-
c1ccc2c(c1)Nc1nccnc1S2	-	15µM	-	?	-
COc1ccc(OCc2nn3c(Cn4cnc5ccccc54)nnc3s2)cc1	-	15µM	-	-	-
